MLL AF4-AF9 inh = inhibitors of human MLL-AF4/AF9 interaction; P42568; AlphaScreen, biotin-AF4 peptide binding to FLAG-AF9; inhibition, % at 10 µM; 0.47% of 350,000 active; AID 651704;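 active = every replicate reaching a set inhibition limit, whatever the replicate mean, cut at about 25% in these data; inconclusive = mean inhibition reaches that limit but some replicates miss it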;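 also: 0% = plate neutral control median and 100% = total signal loss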
Target sequence (P42568 whole entry, looked up): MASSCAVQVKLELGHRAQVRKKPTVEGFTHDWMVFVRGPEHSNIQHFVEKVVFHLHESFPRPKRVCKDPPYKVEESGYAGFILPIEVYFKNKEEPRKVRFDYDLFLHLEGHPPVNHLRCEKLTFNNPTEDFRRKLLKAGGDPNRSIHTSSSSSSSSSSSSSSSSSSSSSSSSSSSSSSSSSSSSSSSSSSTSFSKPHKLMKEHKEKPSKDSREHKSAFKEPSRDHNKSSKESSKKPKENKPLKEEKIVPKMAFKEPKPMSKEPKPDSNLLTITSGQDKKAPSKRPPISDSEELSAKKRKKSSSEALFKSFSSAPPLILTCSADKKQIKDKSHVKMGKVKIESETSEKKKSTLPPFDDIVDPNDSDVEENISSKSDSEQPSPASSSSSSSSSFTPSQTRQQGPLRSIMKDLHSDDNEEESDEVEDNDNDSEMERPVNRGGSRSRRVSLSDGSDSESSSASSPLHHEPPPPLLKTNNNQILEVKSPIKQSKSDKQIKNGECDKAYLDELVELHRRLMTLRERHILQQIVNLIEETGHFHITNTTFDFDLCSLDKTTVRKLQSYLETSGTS
MITF act = MITF TRPM1 promoter activation in melanoma cells. SK-MEL-5 TRPM1-promoter luciferase, 24 h; % of positive control, neutral wells = 0. activation, % at 12.5 µM. 0.75% of 300,000 active. AID 588334;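 active = mean activation of at least 80% with every replicate also reaching 80%; inconclusive = mean reaches 80% but some replicate falls short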;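 also: 0% = neutral control wells and 100% = parthenolide positive control wells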
esBAF inh = blocks esBAF chromatin remodeling in mouse ES cells | AID 602393 | reporter increase, % at 12.5 µM | 2% of 350,000 active | Bmi1-luciferase knock-in reporter, 24 h; 100% = twice the neutral-well signal; in the data active = activation above about 40%; inconclusive = no clear call, values can overlap the other calls;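 also: 0% = median of the plate's neutral control wells and 100% = double that signal; a rise in the Bmi1 reporter signal indicates esBAF inhibition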
Ecoli rRNA inh = inhibitors of bacterial rRNA selective over humanized ribosomes; E. coli WT GFP vs humanized-ribosome RFP mutants, fluorescence, 24 h; hits give low values; DMSO median 0, no signal -100; GFP signal change (wild-type ribosome), % (concentration not given with the values); 1.6% of 350,000 active;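 active = significant combined selectivity score with lowered wild-type GFP, culture density cut under 30%, mutant RFP and density less affected; inactive = any of these conditions unmet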
Wnt act = activates Wnt/beta-catenin signaling in a reporter cell assay; activator, plate reader; activation, % at 9.35 µM; 1.2% of 300,000 active; AID 743398; in the data active = activation above about 30%, passing the limit was not always enough; inconclusive = no clear call, values can overlap the other calls;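 also: 0% = neutral control wells and 100% = positive control wells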
HepG2 tox = kills or reduces viability of HepG2 cells; shares compounds with Ecoli rRNA inh; ATP luminescence, 72 h; activity change, negative = cytotoxicity, unspecified at 26 µM; 30 tested, under 10 active; AID 743480;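 active = compounds whose fitted half-maximal signal-loss concentration is at most twice their highest valid dose; inconclusive = flat curve with 30 to 70% signal loss, or poor fit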
AID977621 = growth inhibition of wild-type GFP E. coli, dose response, H69 mutant RFP, cherry-pick; shares compounds with Ecoli rRNA inh; E. coli wild-type GFP strain growth, fluorescence, 24 h; activity change, negative = inhibition at 50 µM; 1,900 tested, under 10 active; AID 977621;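 active = Wild-type ribosome reporter drop at least double the humanized mutant ribosome reporter drop, growth loss under a set limit; inconclusive = no clear call, values can overlap the other calls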;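 also: wild-type GFP and H69 mutant RFP strains grown together 50/50 in each well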
AID977628 = growth of wild-type and h24-humanized E. coli strains – h24 mutant RFP vs wild-type GFP, cherry-pick, dose response; shares compounds with Ecoli rRNA inh; E. coli WT GFP strain growth, fluorescence, 24 h; activity change, negative = inhibition at 50 µM; 1,900 tested, under 10 active; AID 977628;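 active = compound lowering the normal-ribosome reporter at least twice as much as the humanized-ribosome reporter, growth loss under a set limit; inconclusive = no clear call, values can overlap the other calls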;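 also: wild-type GFP and h24 humanized RFP strains co-cultured 1 to 1 per well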
Numbers without * were called inactive; u = inconclusive; x = no result given. Shown are actives, neighbours in structure and some others; about 3.7% of the full set was active somewhere.

SMILES	MLL AF4-AF9 inh	MITF act	esBAF inh	Ecoli rRNA inh	Wnt act	AID977621	AID977628	others
O=C(O)C1(Nc2ccc([N+](=O)[O-])cc2[N+](=O)[O-])CCCC1	5	10	x	-16*	-2	-17	-9.4
O=C(NCC1CCCCC1)c1cccnc1Cl	-4	8	7	5	1	x	x
Cc1onc(-c2ccccc2Cl)c1C(=O)Nc1ccc(Cl)cn1	-2	2	x	-22*	2	-10	-6.3
CCOc1ccc2oc(C(=O)NC3CCN(Cc4ccccc4)CC3)c(C)c2c1	0	-13	1	-23*	-3	-23	x
COCCOc1ccc(C(F)(F)F)cc1NC(=O)Cc1ccc(S(=O)(=O)N2CCOCC2)s1	-2	-5	x	4	-4	x	x
O=C(NC1CCc2ccccc21)C1CCN(S(=O)(=O)c2ccc(Cl)cc2)CC1 (stereo not given)	x	1	x	x	x	x	x
CCOC(=O)N1CCC(n2c(=S)[nH]c3cc(OCC)c(OCC)cc3c2=O)CC1	x	-42	10	x	x	x	x
CC(C)(C)c1cc(-c2n[nH]c(=S)n2-c2ccc(Cl)cc2)n[nH]1	-3	x	x	-31*	1	u	x
C=CCn1c(SCC(=O)Nc2ccc3c(c2)OCCO3)nnc1-c1ccco1	-27	17	-6	-17*	-1	x	-14
CCN(CC)CCNC(=O)c1cc(-c2cccnc2)nc2ccc(S(=O)(=O)N3CCC(C)CC3)cc12	6	-88	-4	1	1	x	x
CC(CNc1ccc(Cl)cc1)(CNc1ccc(Cl)cc1)[N+](=O)[O-]	2	0	1	-20*	-4	u	u	HepG2 tox=16
CCCCNC(=O)c1c(N)[nH]c(C(=O)c2ccccc2)c1-c1ccccn1	5	x	x	-27*	0	-2	-15
Cc1ccc(S(=O)(=O)/N=C(\c2ccc(Cl)cc2)N2CCOCC2)cc1	x	4	1	x	x	x	x
Cc1cc(SCC(=O)c2cccs2)n2nc(C)c(-c3ccc(Cl)cc3)c2n1	-6	-9	x	-31*	3	-1.6	-1.9
Nc1[nH]c(C(=O)c2ccccc2)c(-c2ccc3c(c2)OCO3)c1C(=O)NCCc1c[nH]c2ccccc12	5	x	x	-15*	-2	u	x
COC(=O)c1ccc2nc(-c3ccc(F)cc3)c(Cc3cccc(F)c3)n2c1	1	x	x	-24*	3	-3.1	-6
COc1cc(C2CC(=O)Oc3cc(C)cc(C)c32)cc(OC)c1OC (stereo not given)	-1	-4	-4	-22*	-1	x	-11
C#CCOc1nc(Nc2cccc([N+](=O)[O-])c2)nc(OCC#C)n1	-1	27	-3	-18*	-3	-11	-2.5
C[C@H](CO)N1C[C@H](C)[C@@H](CN(C)S(=O)(=O)c2ccc(F)cc2)Oc2ccc(NC(=O)CCCN(C)C)cc2CC1=O	0	x	5	5	x	x	x
CCOc1c(Br)cc(C(N)=O)cc1OCc1ccccc1	2	-10	x	-37	1	x	x
COC(=O)/C(C#N)=C/c1c(N2CCN(Cc3ccc4c(c3)OCO4)CC2)nc2c(C)cccn2c1=O	2	-26	x	1	-2	x	x
CC(=O)Nc1cccc(Nc2nc(-c3ccccc3)nc3ccccc23)c1	-2	-12	x	-22*	0	x	u
COC(=O)CN1C(=S)N(c2ccc(F)cc2)C(=O)C1CC(=O)Nc1ccc(F)cc1 (stereo not given)	1	x	x	-24*	1	6.4	-0.9
O=c1cc(-c2ccccc2)c2ccc(O)cc2o1	3	5	x	0	-1	x	x
CCOC(=O)c1cc2nc(-c3ccccc3)cc(C)n2n1	-6	x	-1	-29*	-1	-19	u
SMILES	MLL AF4-AF9 inh	MITF act	esBAF inh	Ecoli rRNA inh	Wnt act	AID977621	AID977628	others
CCCCc1n(CC(=O)c2ccc(Cl)cc2)c2ccccc2[n+]1C	1	-21	-12	-19*	-4	x	-1.4
Cc1cccc(NC(=O)c2sc3nc(-c4ccccc4)cn3c2C)n1	-40	9	51*	-18*	5	-12	x
O=C(Nc1cccc2c1CCCC2)c1ccco1	2	-4	4	-21*	-2	-9.2	-11
Cc1c(C(=O)N2CCN(C)CC2)oc2c1C(=O)CC(C)(C)C2	1	2	-2	12	-1	x	x
Cc1cccc(OCCn2c(=O)oc3ccc(C)cc32)c1	0	69	22	-27*	10	2.7	-1.3
O=[N+]([O-])c1ccccc1Oc1ccc(Cl)c2cccnc12	1	-9	x	-29*	-1	-14	x
COc1ccccc1NC(=O)CSc1ncc(CO)n1Cc1ccc(F)cc1	1	-4	-11	-20*	0	-15	-14
CC(C)CN1C(=O)c2ccc(C(=O)Nc3ccncc3)cc2C1=O	6	-1	4	-25*	0	x	-9.2
Cc1ccc(Cl)cc1N1CCN(C(=O)Cc2c(C(=O)O)[nH]c3ccc(Cl)cc23)CC1	-1	11	6	-11	-1	x	x
CCc1ccc(OCC(=O)NNC(=S)NC(=O)C2CCCCC2)c(Br)c1	-3	7	x	-6	1	x	x
Cc1ccccc1NC(=O)Nc1cc(-c2ccccc2)nn1C	-3	x	10	-3	10	x	x
O=C(O)c1cccc(S(=O)(=O)Nc2ccc3c(c2)OCO3)c1	x	3	x	x	x	x	x
CS(=O)(=O)N(CC(=O)NCc1ccco1)c1ccc(Cl)cc1Cl	1	-7	0	9	-1	x	x
CC(=O)N1CCN(C(=O)c2cc3ccccc3o2)CC1	1	4	2	6	-1	x	x
Cc1nn(C)cc1S(=O)(=O)N1CCN(Cc2ccc(F)cc2Cl)CC1	1	-5	-3	9	-1	x	x
CC(C)CCN1C(=O)c2ccccc2C1c1nnnn1Cc1ccccc1 (stereo not given)	0	x	x	-18	-1	x	x
NC(=O)c1ccsc1NC(=O)COC(=O)Cc1ccc(F)cc1	-4	x	11	-20*	-8	u	-1.7
COc1ccc(N2CCN(CC(=O)c3ccc(O)c(C)c3O)CC2)cc1	8	2	10	-6	-2	x	x
Cc1ccc(C(=O)OCC(=O)Nc2ccccc2Cl)c(O)c1	0	-8	x	3	5	x	x
FC(F)(F)c1ccc(Cl)c(-n2c(Cc3cccs3)n[nH]c2=S)c1	-4	x	x	-33*	-3	-18	x
CCN1C(=O)[C@H]2[C@H]3CN=C(SCc4ccc(C(=O)OC)cc4)N3[C@@](C)(C(=O)OC)[C@H]2C1=O	-1	-3	-3	5	-1	x	x

Bioassay records as filed in PubChem BioAssay.
